mcGAS RapidFire: inhibitors of Mus musculus cyclic GMP-AMP synthase, initial high-throughput assay, cell-free, RapidFire MS; Q8C6L5; recombinant mouse cGAS, cGAMP by RapidFire MS; inhibition, % at 12.5 µM; 130,000 compounds, 0.18% hits; AID 1259397, 2018;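 active means inhibition of cGAS enzyme activity at or above 60%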;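 further: enzyme stimulated by 45 bp dsDNA with ATP and GTP substrates; cGAMP share of summed cGAMP plus half ATP and half GTP signals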
Target sequence (Q8C6L5 whole entry, looked up): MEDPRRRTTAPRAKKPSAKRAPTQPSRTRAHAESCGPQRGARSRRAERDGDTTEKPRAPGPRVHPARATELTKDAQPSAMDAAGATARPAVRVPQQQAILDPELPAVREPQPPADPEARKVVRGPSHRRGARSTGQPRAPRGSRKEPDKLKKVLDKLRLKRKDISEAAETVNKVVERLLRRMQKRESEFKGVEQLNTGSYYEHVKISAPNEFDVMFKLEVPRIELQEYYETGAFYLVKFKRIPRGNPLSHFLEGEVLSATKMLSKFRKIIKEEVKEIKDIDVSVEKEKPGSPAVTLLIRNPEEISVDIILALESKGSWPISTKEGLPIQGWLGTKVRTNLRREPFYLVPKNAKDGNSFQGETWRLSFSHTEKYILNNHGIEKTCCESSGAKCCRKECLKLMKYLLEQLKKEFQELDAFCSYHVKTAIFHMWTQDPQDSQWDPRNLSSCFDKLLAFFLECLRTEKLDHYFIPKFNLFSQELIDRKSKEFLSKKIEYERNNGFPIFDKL
Numbers stand for hits; - = inactive; ! = not confirmed by another sample. Only a selection was taken, and hits are over-represented in it overall.

SMILES	mcGAS RapidFire
O=C(O)c1ccc(N=Nc2c(-c3ccccc3)[nH]n(-c3ccc([N+](=O)[O-])cc3)c2=O)cc1	76
C=C(Br)CNC(=O)N1CCCN(C(=O)c2ccccc2Cl)CC1	-
Cc1ccc(CNC(=O)COc2ccccc2C2SCCS2)cc1	-
Cc1nc2nc(C)c(Br)c(=O)n2[nH]1	68.8
O=c1oc2ccc(O)cc2s1	-
O=C1NC(=S)SC1=Cc1ccccc1Cl	-
O=c1c(-c2ccccc2)coc2cc(O)cc(O)c12	86
CCC(=O)Nc1ccc(C(=O)Cn2cc(Br)cn2)cc1	-
COC(=O)c1c(N)sc2c1CCCC2	-
O=C1NC(=S)SC1=Cc1ccccc1[N+](=O)[O-]	-
CC(C)C(NS(=O)(=O)c1ccccc1)C(=O)N1CCN(c2cccc(Cl)c2)CC1 (centres undefined)	60.2
CCCn1nc(C)c(-c2cc(C(=O)O)[nH]n2)c1C	-
O=C1NC(=S)SC1=Cc1cc(O)c(O)c(Cl)c1	97
S=c1[nH]nc2c3cnn(-c4ccccc4)c3ncn12	-
COC(=O)C1=C(C)Nc2nc(SCC(C)C)[nH]c(=O)c2C1c1ccc(F)cc1 (centres undefined)	-
CCCC1C(C#N)C(=N)SC(=N)C1C#N (centres undefined)	-
CCc1nc(NC(=O)CCOCC(C)C)n[nH]1	-
COc1ccc(C2c3sc(=O)[nH]c3SC3C(=O)NC(=O)C32)cc1 (centres undefined)	-
Cc1ccc(-c2nc(CN(CCO)Cc3cccs3)c(C)o2)o1	-
COc1cc(CN(C)Cc2oc(CO)cc(=O)c2O)ccc1OC(F)F	-
Cc1cc(C=C2C(=O)NC(=S)NC2=O)c(C)n1CC(F)(F)F	74
CCCNC(=O)C1(C)CCN(CCC(=O)c2ccc(Br)cc2)C1 (centres undefined)	64
CCN1CC(C(=O)Nc2ccccc2C(C)C)CC1=O (centres undefined)	-
O=C(NCc1ccc(Cl)cc1)N(CCc1ccccc1)Cc1ccccn1	-
Cc1ccc(NC(=O)NCCn2nc(-c3ccccc3)n(C)c2=O)cc1C	-
SMILES	mcGAS RapidFire
COc1ccc(CCNC(=O)c2cc3ccccc3oc2=O)cc1OC	-
Cc1cc(O)ccc1C(=O)O	-
CC(=O)C1(C)N(O)C(C)(C)C(c2ccc(Cl)cc2)=[N+]1[O-] (centres undefined)	-
CC(CCc1ccco1)NC(=O)C1CC(=O)N(c2ccccc2Br)C1 (centres undefined)	-
O=C(Nc1cnn(C23CC4CC(CC(C4)C2)C3)c1)c1cc(-c2ccccc2)on1	-
Cc1ccc(S(=O)(=O)NC(C)c2ccc(Cl)cc2Cl)s1 (centres undefined)	-
CCOCCOC(=O)C1=C(C)N(CC)C(=O)NC1c1ccc([N+](=O)[O-])cc1 (centres undefined)	98
Cc1ccc(Cl)cc1N=Cc1nc(-c2cccc3ccccc23)oc1O	83
CCOC(=O)C1=C(C)NC(=O)C(C#N)C1c1ccc([N+](=O)[O-])cc1 (centres undefined)	-
N[n+]1cnn(CC(=O)c2ccccc2)c1	-
Cn1c(=O)c2c(SCC(=O)Nc3nccs3)nc(-c3ccccc3)nc2n(C)c1=O	-
CC(=O)Nc1ccc(NC(=O)Nc2cc(C)on2)cc1Cl	-
Cc1ccc(S(=O)(=O)NCc2ccc(C(=O)O)cc2)s1	-
COCCCn1c(SCc2nc3ccsc3c(=O)[nH]2)n[nH]c1=O	-
Cc1ccccc1-c1ncc(CN2CCC(CO)(Cc3cccc(C(F)(F)F)c3)CC2)cn1	-
N#CC1(C(=O)NNc2c(Cl)cc(Cl)cc2Cl)CCCC1	-
COc1ccc2cc(CN3CCCN(c4ccncc4)CC3)c(=O)[nH]c2c1	60
Cc1ccc(S(=O)(=O)C(C)c2ncc(C(C)(C)C)o2)cc1C (centres undefined)	-
CC(C)CC(=O)N1CCN(Cc2ccc(-c3ccccc3C#N)cc2)CC1	-
O=C(Cn1nnn(-c2cccs2)c1=O)Nc1ccc(Cl)cc1	-
NCc1nnc2ccccn12	-
COc1ccc(-c2ccc(C(=O)N3CCCC3)o2)c2cccnc12	86
CN(CC(=O)NCc1ccco1)C(=O)COc1ccc(F)c(Cl)c1	-
S=c1[nH]nc2c3ccccc3ncn12	86.9
Cc1ccc(-c2cnc(CCC(=O)N3CCc4ccccc4C3)o2)cc1C	78
SMILES	mcGAS RapidFire
CCc1noc(C(C)N2CCN(S(=O)(=O)c3c(C)c(C)c(C)c(C)c3C)CC2)n1 (centres undefined)	-
Cn1nc(C(=O)Nc2ccc(-c3csc(N4CCOCC4)n3)cc2)ccc1=O	-
O=C1N=c2ccccc2=C1c1sc(N2CCCCC2)nc1O	88
CCNC(=O)C1(C)CCCN(CC(=O)c2ccc(Br)cc2)C1 (centres undefined)	-
N#CC1C(=N)SC(=N)C(C#N)C1c1ccc([N+](=O)[O-])cc1 (centres undefined)	62
COc1cccc(-c2ccc3c(c2)N(Cc2ccc4c(c2)OCO4)C(=O)C(C)S3)c1 (centres undefined)	-
OC[C@@H]1CCCN1Cc1csc(-c2ccc(Br)cc2)n1	-
Cc1ccc(NC(=O)c2cccc(-c3ccc(O)cc3)c2)cc1Cl	-
COc1ccc(Cl)cc1CN1C(=O)CON=C1c1ncccc1C	-
Cc1ccc(C(=O)N2CCCC2)cc1S(=O)(=O)Nc1ccc(F)cc1	-
Oc1cccc(-c2cn(CCCc3nc4ccc(F)cc4[nH]3)nn2)c1	-
Cc1oc2ccccc2c1C#N	-
CCc1c(C)[nH]n(-c2nc3ccccc3[nH]2)c1=O	-

Screens (PubChem BioAssay)
